An excerpt weighted towards active compounds, which were near 1.4% of everything screened.
HSV replic up – enhancers of HSV replication in host cells, fold increase, host cell viability; HSV replication augmentation in cells; maximum fold increase; actives 0.005% (n = 220,000); AID 1956, 2009; in the data active = maximum fold increase above about 1.5; tested in PC3 cells
MIN6 prolif – inducers of MIN6 beta-cell proliferation, primary screen, ATP luminescence, uHTS. MIN6 cells proliferation, ATPlite luminescence, 48 h; cells starved in 0.2% serum; 100% = growth in 10% serum. proliferation, % at 10 µM. actives 0.29% (n = 330,000). AID 2380, 2010;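 active = compounds whose signal lies at least 3.5 SD above the mean of all wells on their plate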;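 also: 0% = DMSO-treated cells in low-serum medium and 100% = 10% serum control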
V-ATPase pHluor – regulators of yeast V-ATPase proton pumping, primary screen, pHLuorin cytosolic pH fluorescence | S. cerevisiae | response, % at 10 µM | actives 0.37% (n = 350,000); in the data active = response mostly above about 7.3%, no sharp cut-off; inactive = mostly below about 5.4%; also: actives read high
p-CIP stab down – p/CIP-EGFP fusion destabilizers, primary screen, fluorescence, F442A cells; AID 1984, 2009; decrease of EGFP signal, % at 10 µM; actives 0.01% (n = 290,000); 16 h;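 active = EGFP signal decrease of at least 30% at 10 µM or well 3 SD below plate mean, unless failing retest; inactive = the rest, including hits failing retest or dose response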
Yeast superoxide – reduction of superoxide in aged yeast, primary screen, HTS | actives 0.18% (n = 330,000) | AID 2690, 2010 | superoxide response (% of plate mean), % at 10 µM | S. cerevisiae aged cells, superoxide DHE fluorescence; hits give low values;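 active = superoxide response under a set limit, about three screen SD below normal, cut at about 65% in these data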;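 also: yeast aged for seven days with compound at 30 °C before DHE staining; 100% = average MFI of all compound-treated wells on the plate with controls excluded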
Cardio protect – cardioprotection against H2O2-induced cell death, primary screen, uHTS, H9c2 cells, ATPLite luminescence | actives 0.63% (n = 360,000) | protection from H2O2 cell death, % at 20 µM | H9c2 cardiomyocytes, H2O2 injury protection, 2 h;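 active = compounds giving at least 50% protection of heart cells from peroxide-induced death in the single-dose screen, raw or plate-pattern-corrected value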;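 also: 0% = DMSO wells with peroxide and 100% = DMSO wells without peroxide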
VATPase regulator – yeast V-ATPase proton pumping modulators, confirmation, S. cerevisiae, pH-sensitive GFP, second cherry-pick; shares compounds with V-ATPase pHluor; S. cerevisiae pHLuorin cytosolic pH, V-ATPase proton transport; response, % at 10 µM; actives 2% (n = 980); AID 602197, 2012; in the data active = response above about 24%;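 also: plate controls were vehicle wells for no effect and positive control wells for full effect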
The depositor's hits bear a star.

How did Cc1ccc(N2C(=O)CCC2=O)c(C)c1 do in these assays?
MIN6 prolif: 0; V-ATPase pHluor: -3; Yeast superoxide: 97; Cardio protect: 1

How did O=C(c1ccco1)N1CCN(c2nnc(-c3ccccc3)c3ccccc23)CC1 do in these assays?
HSV replic up: inactive; MIN6 prolif: -1; V-ATPase pHluor: 2; p-CIP stab down: -6; Yeast superoxide: 95; Cardio protect: 11

How did O=C(Nc1cccnc1)C1CC(c2ccc(Cl)c(Cl)c2)=NO1 (configuration not stated) do in these assays?
HSV replic up: inactive; MIN6 prolif: -3; V-ATPase pHluor: 3; p-CIP stab down: 7; Yeast superoxide: 96; Cardio protect: -1

How did Cc1oc(C(C)(C)C)cc1C(=O)Nc1cccc(/C=C\C(=O)O)c1 do in these assays?
HSV replic up: inactive; MIN6 prolif: 0; V-ATPase pHluor: 14*; p-CIP stab down: 11; Yeast superoxide: 99; Cardio protect: 4; VATPase regulator: -4

What do the screens show for `CCOC(=O)CSc1nc2ccccc2c(=O)[nH]1`?
HSV replic up: inactive; MIN6 prolif: 4; V-ATPase pHluor: 10*; p-CIP stab down: 3; Yeast superoxide: 100; Cardio protect: 58*; VATPase regulator: 0

What do the screens show for `O=C(CCN1C(=O)CC1c1ccco1)N1CCOCC1` (configuration not stated)?
Cardio protect: 7

Results for O=C(Oc1c(Cl)cc(Cl)c2cccnc12)c1cccc([N+](=O)[O-])c1 ?
HSV replic up: inactive; MIN6 prolif: 0; V-ATPase pHluor: 0; p-CIP stab down: -4; Yeast superoxide: 183; Cardio protect: -6

Results for COc1ccc(/C=C2\CCn3c2nc2cc(C(=O)O)ccc2c3=O)cc1O ?
HSV replic up: inactive; MIN6 prolif: -1; V-ATPase pHluor: 10*; p-CIP stab down: -2; Yeast superoxide: 85; Cardio protect: 4; VATPase regulator: 2

Results for NC(=O)c1cc(NC(=O)CCc2nc3ccccc3s2)cc(C(N)=O)c1 ?
MIN6 prolif: 1; V-ATPase pHluor: 9.6*; p-CIP stab down: -12; Yeast superoxide: 92; Cardio protect: -1; VATPase regulator: 4

How did CCOc1ccc(C2=Nn3c(CC)nnc3SC2)cc1 do in these assays?
MIN6 prolif: 1; V-ATPase pHluor: -4; Yeast superoxide: 94; Cardio protect: -15

How did CC(=O)c1c(C)[nH]c(C(=O)COC(=O)COc2ccccc2F)c1C do in these assays?
MIN6 prolif: 1; V-ATPase pHluor: 12*; Yeast superoxide: 105; Cardio protect: 0; VATPase regulator: -1

How did COc1cccc(CNC(=O)c2cc(=O)[nH]c3ccc(S(=O)(=O)N4CCOCC4)cc23)c1 do in these assays?
MIN6 prolif: 1; V-ATPase pHluor: -2; Yeast superoxide: 104; Cardio protect: 1

How did CCOC(=O)N1CCC(N2C(=O)c3ccccc3C2Nc2cc(Cl)c(OC)cc2OC)CC1 (configuration not stated) do in these assays?
HSV replic up: inactive; MIN6 prolif: 1; V-ATPase pHluor: -5; p-CIP stab down: -5; Yeast superoxide: 112; Cardio protect: 6

What do the screens show for `O=C(N/N=C/c1cccnc1)c1cc(-c2ccccc2Cl)nc2ccccc12`?
MIN6 prolif: -4; V-ATPase pHluor: -5; p-CIP stab down: -3; Yeast superoxide: 81; Cardio protect: 14

Results for COc1ccc2c(=O)cc(-c3ccccc3F)oc2c1 ?
HSV replic up: inactive; MIN6 prolif: -2; V-ATPase pHluor: 5.7*; p-CIP stab down: -6; Yeast superoxide: 107; Cardio protect: 0; VATPase regulator: -1

What do the screens show for `Cn1cccc1/C=N/N1CCN(c2ccccc2)CC1`?
HSV replic up: inactive; MIN6 prolif: -1; V-ATPase pHluor: 0; p-CIP stab down: 1; Yeast superoxide: 105; Cardio protect: -3

Results for Cc1cc(OCC(=O)NNC(=O)CCc2ccccc2)ccc1Br ?
MIN6 prolif: -3; V-ATPase pHluor: 3; p-CIP stab down: -8; Yeast superoxide: 107; Cardio protect: -4

Results for C[n+]1cc[nH]c1SCC(=O)c1ccc(Cl)cc1 ?
HSV replic up: inactive; MIN6 prolif: -3; V-ATPase pHluor: 7.5*; p-CIP stab down: -2; Yeast superoxide: 102; Cardio protect: 4; VATPase regulator: 4

Results for CN(C(=O)c1cccc(NC(=O)Cc2ccc(NC(=O)C3CCN(C(=O)CCc4ccccc4)CC3)cc2)c1)C1CCCCC1 ?
V-ATPase pHluor: 7.7*; Cardio protect: -25; VATPase regulator: 0

What do the screens show for `Cc1cc(=O)n2c3c(c4c(cc13)c(CN(C)C)cc(=O)n4C)OC2`?
V-ATPase pHluor: 4; Cardio protect: 4

What do the screens show for `COc1cccc(N2C(=O)c3ccncc3C2=O)c1`?
MIN6 prolif: -2; V-ATPase pHluor: 12*; p-CIP stab down: -9; Yeast superoxide: 108; Cardio protect: 2; VATPase regulator: -1

Results for O=c1c2ccccc2nc(SCc2ccncc2)n1CC1CCCO1 (configuration not stated) ?
HSV replic up: inactive; MIN6 prolif: 0; V-ATPase pHluor: 3; p-CIP stab down: 6; Yeast superoxide: 104; Cardio protect: 6

Results for COc1cc(C(=O)NCC2CCCO2)ccc1OCc1ccccc1Cl (configuration not stated) ?
MIN6 prolif: 1; V-ATPase pHluor: -4; p-CIP stab down: 4; Yeast superoxide: 88; Cardio protect: 1

How did C[C@@H]1ON(C)[C@H]2C[C@H]3c4cc(-c5cccc(F)c5)ccc4CCN3C(=O)[C@@H]12 do in these assays?
V-ATPase pHluor: -1; Cardio protect: 14

What do the screens show for `Cc1cccn2c(=O)c(/C=C(\C#N)C(=O)NC3CCS(=O)(=O)C3)c(N3CCC(C)CC3)nc12` (configuration not stated)?
HSV replic up: inactive; MIN6 prolif: -3; V-ATPase pHluor: 15*; p-CIP stab down: 3; Yeast superoxide: 84; Cardio protect: 3; VATPase regulator: -1

How did O=c1/c(=C\c2cccc(O)c2)sc2nc(-c3ccccc3)c(-c3ccccc3)n12 do in these assays?
HSV replic up: inactive; MIN6 prolif: -6; V-ATPase pHluor: 8; p-CIP stab down: -7; Yeast superoxide: 110; Cardio protect: 8
